Pf Dd2 growth = blocks in vitro growth of P. falciparum Dd2. P. falciparum Dd2 growth, SYBR Green, 72 h. Potency, µM (doses to about 28.9 µM), inactives show top-dose activity, negative = inhibition, hits mostly inhibitors. 4.3% of 120,000 active; active means well fitted inhibition curve with a large enough effect;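 further: plate controls were DMSO vehicle for no effect and reference drug for full effect; nearly all actives have a fitted effect of over 65% in size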
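Infected erythrocytes (Dd2, 0.3% parasitemia, 2.5% hematocrit final) are added to compound in RPMI-1640/Albumax II medium, grown 72 h at 37C in low oxygen, then lysed with saponin/Triton-X containing SYBR Green and read by fluorescence.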
The depositor's hits bear a star; i = inactive; [ ] = remark or other dose. Only a selection was taken, and hits are over-represented in it overall. Potency means the concentration at half of the fitted maximal effect.

SMILES	Pf Dd2 growth
O=C(NC[C@H]1COCc2nc3cc(F)ccc3n21)c1ccc(Cl)cc1	-8%[44.1 µM]
COc1ccc2c(c1)CN(C(=O)N1CCOCC1)CC[C@H]1COC(=O)N21	11%[44.1 µM]
O=C(CN1C(=O)NC2(CCS(=O)(=O)CC2)C1=O)Nc1ccccc1	19%
CCn1ncc(N2CCC(NC(=O)CC3CCCCC3)CC2)cc1=O	-10%
CCC(C)Nc1sc(S(=O)(=O)CC)nc1S(=O)(=O)c1ccc(C)cc1 (centres undefined)	13µM*
CCC(=O)N1CCN(C2CCN(CCc3ccccc3)C2=O)CC1 (centres undefined)	i
CC1(C)[C@H](Cc2cc(COc3ccccc3)on2)C[C@@H]1NC(=O)NCc1ccccc1	-1%[44.1 µM]
COc1ccc(-c2cc3nc(C)c(CCC(=O)N4CCN(c5ccc(F)cc5)CC4)c(C)n3n2)c(OC)c1	10µM*
O=C(NCC1(O)CCCN(C(=O)c2cccs2)CC1)N1CCOCC1 (centres undefined)	3%
COc1ccc(-n2nc(C(=O)N3CCN(c4ccc(F)cc4)CC3)c3c4ccccc4n(C)c3c2=O)cc1	27%
COc1ccc(-c2ccc3c(c2)C(=O)N2CC[C@H](NC(=O)c4cccs4)[C@H]2C(=O)N3)cc1	-1%
COc1ccc(C(=O)NC2CCN(c3cc(C(F)(F)F)nc(C)n3)CC2)cc1	14µM*
COc1ccc(C[C@H](NC(=O)C2=C[C@@H](NC(=O)CS(=O)(=O)c3ccccc3)[C@@H](O)[C@H](O)C2)C(N)=O)cc1	i
CCOC(=O)c1cnc2ccc(OCC)cc2c1NCCc1ccc(OC)c(OC)c1	4.5µM*
CC(C)(C)c1nnc([C@H]2CCN(Cc3cnc4ccccc4c3)C2)o1	i
Cc1nc(N2CCCC(Cn3ccnc3)C2)c2sccc2n1 (centres undefined)	-3%
CCc1nc2c(c(-c3ccc(OC)cc3)n1)CCN(C(=O)c1ccc(OC)cc1)CC2	28%
Cc1cccc2c1N(Cc1ccccc1OCCC(C)C)C(=O)C2=O	10µM*
COc1ccc(-c2ccnc3nc(-c4ccccc4OC)nn23)c(F)c1	-20%
COCc1ccc2c(c1)c(OC(C)(C)C(=O)NCCCn1ccnc1)nn2Cc1ccccc1	-13%
COc1ccc(NC(=O)C2CCN(S(=O)(=O)c3cc(-c4noc(C)n4)ccc3C)CC2)cc1	6.3µM*
Cn1cc(-c2ccc(F)cc2)c2nc(CO)cn2c1=O	1%[44.1 µM]
Fc1ccccc1-c1noc(NCCc2ccc(Cl)cc2)n1	i
COCCN1C(=O)[C@@H]2C[C@@H](CN2C2CCCC2)Oc2ccccc21	-30%[44.1 µM]
CCOC(=O)c1ccc2ncc(C(=O)OCC)c(Nc3ccc(C)c(Br)c3)c2c1	i
SMILES	Pf Dd2 growth
COc1ccc(N2CCN(CCCNC(=O)c3cc(Nc4ccccc4OC)nc4ccccc34)CC2)cc1	-16%
Cc1cccc(C)c1NC(=O)c1ccc2c(c1)N(Cc1cccc(Cl)c1)C(=O)c1ccccc1S2=O (centres undefined)	-16%
COc1ccc(NC(=O)c2ccc3c(c2)N(C)C2CCCCCN2C3=O)cc1Cl (centres undefined)	-10%
Cc1ccc(-c2nnc(Nc3ccc(Cl)cc3)c3ccccc23)cc1S(=O)(=O)NCC1CCCO1 (centres undefined)	33%
Cc1ccc(N2C(=O)CSC23C(=O)N(CC(=O)Nc2ccc(C(C)C)cc2)c2ccccc23)cc1C (centres undefined)	13µM*
COc1cc(=O)n2c(c1C(=O)Nc1cccc(Cl)c1F)CCCC2	79%
CC(=O)NC[C@H]1COCc2nc3cc(F)ccc3n21	18%[44.1 µM]
O=C(c1ccc(CS(=O)(=O)c2c(Cl)cccc2Cl)o1)N1CCN(c2ccccc2)CC1	11µM*
Cc1ccc(NC(=O)N2CCC(CCNC(=O)c3n[nH]c4ccccc34)CC2)cc1F	4µM*
COc1ccc(C(C(=O)O)N2CCN(Cc3csc(C)n3)CC2)c(C)c1 (centres undefined)	-18%
O=C(Nc1cccc(C(F)(F)F)c1)c1nc2c(o1)CCN(Cc1ccccc1F)CC2	i
O=C(N[C@H](Cc1ccccn1)C1CC(O)C1)c1scc2c1OCCO2 (some centres undefined)	-11%
Cc1cccc(CN2C[C@@H](C(=O)O)C[C@H](C(=O)N3CCN(C)CC3)C2)n1	-6%
COc1ccc(CN2CCC3(C2)C(=O)N(C)c2ccccc23)cc1 (centres undefined)	-4%[44.1 µM]
Cc1nnnn1-c1ccc(NS(=O)(=O)NCc2ccccc2)cc1	27%
COc1ccc(C(=O)NCC(=O)N2CCCCCNC(=O)CC2c2ccccc2)cc1 (centres undefined)	-14%
O=C(NC1CCCCC1)N1CCC(c2nnc3n2CCNC3)CC1	7%
OC1(CNCc2cccnc2-n2cncn2)CCNC1 (centres undefined)	-9%
COc1ccc(-c2cc(C(F)(F)F)nc(SCCC(=O)Nc3c(C)cccc3C)n2)cc1	-23%
COCCC(=O)N1CCC2(CC1)CC(Cc1nc(-c3ccncc3)no1)CCO2 (centres undefined)	-7%
C=CCOC(=O)C1=C(C)N(Cc2ccc(F)c(F)c2)C(=O)CC1c1ccccc1Cl (centres undefined)	i
COCCCNc1nc2c(S(=O)(=O)c3ccc(C)cc3)nnn2c2ccccc12	0%
FC(F)Oc1ccccc1CN(CC1CCN(C2CCCC2)CC1)CC1CCCO1 (centres undefined)	7.1µM*
Cc1cc(C)cc(NC(=O)CSc2nc(-c3cccc(Cl)c3)nc3c2Cc2c(CO)cnc(C)c2O3)c1	-26%
Cc1ccc(CN2CCSc3ccc(C(=O)Nc4ccc(Cl)cc4)cc32)cc1	7.9µM*
SMILES	Pf Dd2 growth
CN(CC1CCOC1)C(=O)Nc1cccc(F)c1 (centres undefined)	29%[5.79 µM]
O=C(CC1COCCN1)N1CCC2(CCC(=O)N(CCc3ccccc3)C2)CC1 (centres undefined)	4%
O=C(O)C[C@@H]1CCN(C(=O)c2ccccc2)C[C@@H]1CC1=NCCc2cc(F)ccc21	3%[44.1 µM]
CCN1C(=O)CCN(C(=O)Nc2ccc(C)c(C)c2)CC12CCOCC2	-4%
CC(C)c1noc([C@@H]2C[C@H](NC(=O)Nc3ccccc3)CN2C)n1	i
Cc1noc(-c2cccs2)c1C(=O)NC1CCc2ccccc21 (centres undefined)	-4%
Cc1ncccc1OCC1CN(Cc2cccc(C(F)(F)F)c2)C(=O)c2c(ccnc2-c2ccc(OCC(=O)O)cc2)O1 (centres undefined)	-4%
CS(=O)(=O)N1CCC(N2C(=O)C3(CCCCC3)C2c2ccncc2)CC1 (centres undefined)	-3%
COc1ccccc1-c1nc(C(=O)N2CCOCC2)n2ccccc12	-22%
COc1ccccc1-c1ccnc(N[C@H]2CO[C@H]3[C@@H]2OC[C@@H]3NC(=O)COc2ccccc2)n1	i
CC1=C[C@@H](CNC(=O)C2CCCCC2)[C@H](C(C)C)C[C@H]1CC(=O)N1CCN(c2ccccn2)CC1	10µM*
COc1ccc(OC)c(CN2CCc3ncc(C(=O)NCc4ccccc4)n3CC2)c1	i
CC[C@@H](Nc1ncnc2c1CN(C1CCCNCC1)C(=O)CN2C)c1ccccc1 (some centres undefined)	0%
Cc1ccc(Cn2c(CN3CCC(C(=O)NCc4ccccc4C)CC3)cc3ccccc32)cc1	-10%
Cc1ccc(C(C)NC(=O)CNC23CC4CC(CC(C4)C2)C3)cc1 (centres undefined)	6.3µM*
CCOc1ccc(NC(=O)c2cn(C)c(=O)c3cc(OC)c(OC)cc23)cc1	21%
CCOc1ccccc1NC(=O)c1c(NCc2ccc(C)o2)sc2c1CCCCC2	13µM*
COc1ccc(OCC(=O)Nc2ccc3c(c2)nc(CCNC(=O)c2ccco2)n3C)cc1	-22%
O=C(NCc1cccnc1Oc1ccccc1)c1ccccn1	1%
O=C(O)CCNC(=O)N1CCCC(c2cccc(C(=O)O)c2)C1 (centres undefined)	2%

Source: PubChem BioAssay
